PubChem BioAssay (NCATS)
Results filed as inconclusive are left out. Values without a mark were called inactive. The source made the active and inactive calls. Calls come from the whole dose curve.

assay: Cytotoxicity counterscreen for inhibitors of SARS-CoV-2 cell entry (AID 1645845); settings: cell viability (SARS-CoV-2 entry assay cells); series mostly up to 57.1 µM; activity change, negative = cytotoxicity: at the top concentration; note: nearly all actives have a fitted effect of over 50% in size
In short: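 Expi293F/hACE2 cells seeded overnight; cpd pin-transferred in DMSO, 1 h preincubation, + media, 48 h 37 C 5% CO2; ATPLite 1step luminescence; normalized to cells and no cells.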
% is set by controls: 0 for no effect and ±100 for the full control effect; potency is the fitted concentration of half-maximal effect.

SMILES	Potency	outcome	activity change, negative = cytotoxicity
Cc1cc2nc3ccc(=[N+](C)C)cc-3sc2cc1N	22.4 µM (active)		
C[C@]1(Cn2ccnn2)[C@H](C(=O)O)N2C(=O)C[C@H]2S1(=O)=O		inactive	
C#C[C@]1(OC(C)=O)CC[C@H]2[C@@H]3CCC4=C[C@@H](OC(C)=O)CC[C@@H]4[C@H]3CC[C@@]21C			-23.5%
CCCCCCCCCCCCCCCC[n+]1ccccc1	11.2 µM (active)		
O=c1[nH]c(=O)c2[nH]c(=O)[nH]c2[nH]1		inactive [at 11.3 µM]	
Cc1ccc(Cl)c(OCC(O)CNC(C)(C)C)c1 (centres undefined)			-10.4%
COc1ccc2cc1Oc1ccc(cc1)C[C@H]1c3c(cc4c(c3Oc3cc5c(cc3OC)CCN(C)[C@@H]5C2)OCO4)CCN1C	14.1 µM (active)		
N[C@H](C(=O)O)[C@@H](O)c1ccc(O)c(O)c1		inactive	
CC(C)=CCOc1ccc(/C=C/C(=O)c2ccc(OCC=C(C)C)cc2OCC(=O)O)cc1		inactive	
CCOC(=O)C1=C[C@]2(CC)CCCN3CCc4c(n1c1ccccc41)[C@@H]32			-18.6%
CC(C(O)c1ccc(O)cc1)N1CCC(Cc2ccccc2)CC1 (centres undefined)		inactive	
CC(=O)Oc1ccc(C(=C2CCCCC2)c2ccc(OC(C)=O)cc2)cc1		inactive	
C=C1C[C@H]2[C@@H]3C=C(C)C4=CC(=O)CC[C@]4(C)[C@H]3CC[C@]2(C)[C@@]1(OC(C)=O)C(C)=O			-10.7%
CCN(CC)CCOc1ccccc1C(=O)CCc1ccccc1		inactive	
Oc1cccc(-c2c3nc(c(-c4cccc(O)c4)c4ccc([nH]4)c(-c4cccc(O)c4)c4nc(c(-c5cccc(O)c5)c5ccc2[nH]5)CC4)C=C3)c1			-7%
CCO[C@@H]1O[C@H](C(COCc2ccccc2)OCc2ccccc2)[C@H](OCc2ccccc2)[C@H]1O (some centres undefined)			-17%
CC(C)C[C@@H](N)C(=O)O			0.463% [at 27.1 µM]
O=C(CCCN1CCC(O)(c2ccc(Br)cc2)CC1)c1ccc(F)cc1			-18.6%
CCCCOc1cc(C(=O)OCCN(CC)CC)ccc1N		inactive	
CC(C)(C)c1ccc(C(=O)CCCN2CCC(OC(c3ccccc3)c3ccccc3)CC2)cc1		inactive	

SMILES	Potency	outcome	activity change, negative = cytotoxicity
CCCS(=O)c1ccc2nc(NC(=O)OC)[nH]c2c1 (centres undefined)			-20.6%
N=C(N)c1ccc(OCCCOc2ccc(C(=N)N)cc2)cc1			-2.35%
CCN(CC)CC(=O)Nc1c(C)cccc1C(=O)OC			-17.5%
CCCCC/C=C\C/C=C\CCCCCCCC(=O)NC(C)c1ccccc1 (centres undefined)			-7.25%
CCCCOc1ccc(CC(=O)NO)cc1	inactive		
C=CCOc1ccccc1OCC(O)CNC(C)C (centres undefined)		inactive	
O=C(CCCCC(=O)Nc1c(I)cc(I)c(C(=O)O)c1I)Nc1c(I)cc(I)c(C(=O)O)c1I		inactive	
C[C@@H](CN(C)C)CN1c2ccccc2Sc2ccccc21		inactive	
C#C[C@]1(O)CC[C@H]2[C@@H]3CCc4cc(O)ccc4[C@H]3CC[C@@]21C			-20.8%
CC(=O)c1ccc2c(c1)N(CCCN(C)C)c1ccccc1S2			-13%
CC1(C)CCC(C)(C)c2cc(NC(=O)c3ccc(C(=O)O)cc3)ccc21	inactive		
CN(C)CCOC1=Cc2ccccc2Sc2ccc(Cl)cc21			-25.7%
CC(C)(C)C(=O)OCOC(=O)[C@@H]1N2C(=O)[C@@H](NC(=O)[C@H](N)c3ccccc3)[C@H]2SC1(C)C			0.793%
CCN(CC)CCCC(C)Nc1c2ccc(Cl)cc2nc2ccc(OC)cc12 (centres undefined)			-12.7%
CCC(=O)O[C@]1(C(=O)CCl)[C@@H](C)C[C@H]2[C@@H]3CCC4=CC(=O)C=C[C@]4(C)[C@@]3(F)[C@@H](O)C[C@@]21C	inactive		
Cc1cccc(CN2CCN(C(c3ccccc3)c3ccc(Cl)cc3)CC2)c1 (centres undefined)		inactive	
CCCCN(CCCC)CCC(O)c1cc2c(Cl)cc(Cl)cc2c2cc(C(F)(F)F)ccc12 (centres undefined)			-18.1%
C=CCOc1cc(Cl)ccc1C(=O)NCCN(CC)CC			-5.88%
O=C(O)c1ccccc1Nc1cc(Cl)ccc1C(=O)O		inactive [at 27.1 µM]	
